Reference: the supplement of paper PMC10849652
About 8,800 targets were measured; listed, in parts, are those with a hit and a random draw of the rest. About 0.5% of all pairs of compound and target were hits.

Legend:
Assay in all cases: log2 fold change, soluble protein after heating vs DMSO (PISA); higher = thermal stabilisation; K562 lysate, 10 uM; active = over 0.2 and 3.5 SD of the protein, either way, in both replicates (recomputed)
[1] = compound: CS(=O)(=O)CCNCc1ccc(-c2ccc3ncnc(Nc4ccc(OCc5cccc(F)c5)c(Cl)c4)c3c2)o1 [lapatinib]
How it was run: (§1)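 K562 pellets were dounce-homogenised in PBS pH 7.4 containing 1 mM MgCl2, and the crude extract, at 1 mg/mL protein, was exposed to 10 μM compound for 30 min. Aliquots were heated for 3 min across 48°C-58°C, pooled, brought to 0.5% NP-40 at 4°C and spun at 21,000xg for 90 min, with the supernatant taken as soluble protein. TMTpro 16plex LC-MS/MS with equalised channel sums quantified that protein. Values are log-two fold changes in thermal stability relative to solvent controls, taken from duplicates.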

[2] = compound: CS(=O)(=O)N1CCN(Cc2cc3nc(-c4cccc5[nH]ncc45)nc(N4CCOCC4)c3s2)CC1 [pictilisib]
How it was run: as §1

[3] = compound: C[C@H](C1=CC=C(C=C1)C(=O)NC2=C3C=CNC3=NC=C2)N
How it was run: as §1

[4] = compound: C[C@H](Nc1ncnc2nc[nH]c12)c1cc2cccc(Cl)c2c(=O)n1-c1ccccc1 [duvelisib]
How it was run: as §1

[5] = compound: Cc1cc(Nc2cc(CN3CCOCC3)c3nc(C)c(Cc4ccc(Cl)cc4F)n3n2)n[nH]1 [gandotinib]
How it was run: as §1

[6] = compound: Cc1cc(Nc2cc(N3CCN(C)CC3)nc(Sc3ccc(NC(=O)C4CC4)cc3)n2)n[nH]1 [tozasertib]
How it was run: as §1

[7] = compound: Cc1ccc(NC(=O)c2ccc(CN3CC[C@H](N(C)C)C3)c(C(F)(F)F)c2)cc1Nc1nccc(-c2cncnc2)n1 [bafetinib]
How it was run: as §1

[8] = compound: Cc1cccc(CC(=O)N2CCc3c2ccc(-c2cn(C)c4ncnc(N)c24)c3F)n1
How it was run: as §1

[9] = compound: Cc1cn(-c2cc(NC(=O)c3ccc(C)c(Nc4nccc(-c5cccnc5)n4)c3)cc(C(F)(F)F)c2)cn1 [nilotinib]
How it was run: as §1

[10] = compound: Cc1nc(Nc2n[nH]c3c2CN(C(=O)N[C@H](CN(C)C)c2ccccc2)C3(C)C)c2sccc2n1
How it was run: as §1

[11] = compound: Cc1nc(Nc2ncc(C(=O)Nc3c(C)cccc3Cl)s2)cc(N2CCN(CCO)CC2)n1 [dasatinib]
How it was run: as §1

[12] = compound: Cc1ncc(-c2ccnc(Nc3ccc(S(C)(=O)=O)cc3)n2)n1C(C)C
How it was run: as §1

[13] = compound: Cn1cc(-c2ccc3c(c2)CCN3C(=O)Cc2cccc(C(F)(F)F)c2)c2c(N)ncnc21
How it was run: as §1

[14] = compound: Cn1cncc1[C@@](N)(c1ccc(Cl)cc1)c1ccc2c(c1)c(-c1cccc(Cl)c1)cc(=O)n2C [tipifarnib]
How it was run: as §1

[15] = compound: NC(=O)c1cnc(N[C@@H]2CCCC[C@@H]2N)nc1Nc1cccc(-n2nccn2)c1
How it was run: as §1

[16] = compound: NC1(c2ccc(-c3nc4ccn5c(=O)[nH]nc5c4cc3-c3ccccc3)cc2)CCC1
How it was run: as §1

[17] = compound: C[C@@H](Oc1cc(-c2cnn(C3CCNCC3)c2)cnc1N)c1c(Cl)ccc(F)c1Cl [crizotinib]
How it was run: as §1

[18] = compound: Cc1ccc(-n2nc(C(C)(C)C)cc2NC(=O)Nc2ccc(OCCN3CCOCC3)c3ccccc23)cc1 [doramapimod]
How it was run: as §1

[19] = compound: Cn1cc(CNCC2CCN(c3ncc(C(=O)NO)cn3)CC2)c2ccccc21 [quisinostat]
How it was run: as §1

[20] = compound: NC(=O)Nc1cc(-c2cccc(F)c2)sc1C(=O)N[C@H]1CCCNC1
How it was run: as §1

Measured: log2 fold change

RTTN (UniProt Q86VV8)
inactive: [1] 0.306 | [2] -0.034 | [3] -0.053 | [4] 0.067 | [5] -0.289 | [6] -0.07 | [7] -0.032 | [8] 0.203 | [9] -0.102 | [10] 0.14 | [11] -0.086 | [12] -0.003 | [13] -0.161 | [14] -0.069 | [15] -0.282 | [16] 0.216

S100A6 (UniProt P06703)
active: [11] 0.774
inactive: [1] 0.069 | [17] 0.119 | [3] 0.088 | [4] 0 | [5] 0.207 | [6] -0.038 | [18] -0.017 | [8] -0.119 | [13] -0.063 | [19] 0.001 | [20] -0.078 | [15] -0.063 | [16] 0.026

RFWD3 (UniProt Q6PCD5)
Chain of UniProt Q6PCD5 (Q6PCD5 whole entry, looked up): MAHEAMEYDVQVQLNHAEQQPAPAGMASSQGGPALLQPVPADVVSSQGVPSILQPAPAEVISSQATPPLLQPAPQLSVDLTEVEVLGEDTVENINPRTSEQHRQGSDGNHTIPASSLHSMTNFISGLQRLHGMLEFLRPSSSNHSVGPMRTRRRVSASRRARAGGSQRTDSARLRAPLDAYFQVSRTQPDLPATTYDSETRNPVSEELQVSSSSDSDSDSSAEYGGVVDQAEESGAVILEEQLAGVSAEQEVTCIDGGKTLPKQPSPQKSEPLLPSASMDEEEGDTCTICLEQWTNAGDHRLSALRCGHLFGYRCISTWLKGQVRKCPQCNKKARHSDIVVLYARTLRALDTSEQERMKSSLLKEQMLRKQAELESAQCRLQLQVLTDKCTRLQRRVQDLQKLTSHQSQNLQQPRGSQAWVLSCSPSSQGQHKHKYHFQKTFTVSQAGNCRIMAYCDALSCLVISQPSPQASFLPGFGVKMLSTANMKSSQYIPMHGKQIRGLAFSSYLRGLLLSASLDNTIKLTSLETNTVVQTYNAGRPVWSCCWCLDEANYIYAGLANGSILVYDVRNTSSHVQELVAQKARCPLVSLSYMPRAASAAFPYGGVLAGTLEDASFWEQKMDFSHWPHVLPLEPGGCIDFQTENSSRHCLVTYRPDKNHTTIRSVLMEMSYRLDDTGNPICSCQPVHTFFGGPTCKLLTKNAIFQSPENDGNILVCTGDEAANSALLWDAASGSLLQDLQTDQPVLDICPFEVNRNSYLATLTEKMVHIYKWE
inactive: [2] -0.12 | [17] -0.066 | [3] 0.036 | [4] 0.041 | [5] 0.004 | [6] -0.037 | [18] 0.036 | [7] -0.04 | [8] 0.107 | [9] 0.042 | [10] -0.066 | [11] 0.027 | [12] -0.082 | [13] 0.004 | [19] -0.041 | [14] -0.037 | [20] 0.003 | [16] -0.053

RHBDD1 (UniProt Q8TEB9)
inactive: [1] 0.06 | [2] -0.216 | [3] 0.036 | [5] -0.118 | [6] -0.071 | [7] -0.133 | [8] -0.028 | [15] 0.103

RUFY2 isoform 1 (UniProt Q8WXA3)
active: [2] -0.533
inactive: [17] -0.015 | [3] 0.116 | [5] 0.072 | [6] 0.131 | [18] -0.136 | [7] 0.177 | [8] -0.099 | [9] -0.006 | [10] 0.02 | [12] 0.119 | [19] 0.047 | [14] 0.177 | [20] 0.007

SELENOK (UniProt Q9Y6D0)
Chain of UniProt Q9Y6D0 (Q9Y6D0 whole entry, looked up): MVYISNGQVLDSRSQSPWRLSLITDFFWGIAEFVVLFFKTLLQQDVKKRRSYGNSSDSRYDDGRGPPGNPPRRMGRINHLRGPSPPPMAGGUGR
active: [3] -0.543 | [5] 0.52 | [8] 0.542
inactive: [1] -0.065 | [2] -0.048 | [4] 0.082 | [7] -0.027 | [9] -0.009 | [10] -0.032 | [11] 0.082 | [12] 0.064 | [13] -0.032 | [14] -0.077 | [15] 0.001

QSER1, A0A3B3IRW6
inactive: [1] -0.04 | [17] -0.072 | [4] 0.005 | [6] -0.033 | [18] 0 | [9] -0.028 | [10] 0.056 | [11] 0.018 | [12] 0.042 | [13] 0.052 | [19] -0.117 | [14] -0.048 | [20] 0.064 | [15] -0.027 | [16] -0.048

RNASEH1 (UniProt O60930)
Chain of UniProt O60930 (O60930 whole entry, looked up): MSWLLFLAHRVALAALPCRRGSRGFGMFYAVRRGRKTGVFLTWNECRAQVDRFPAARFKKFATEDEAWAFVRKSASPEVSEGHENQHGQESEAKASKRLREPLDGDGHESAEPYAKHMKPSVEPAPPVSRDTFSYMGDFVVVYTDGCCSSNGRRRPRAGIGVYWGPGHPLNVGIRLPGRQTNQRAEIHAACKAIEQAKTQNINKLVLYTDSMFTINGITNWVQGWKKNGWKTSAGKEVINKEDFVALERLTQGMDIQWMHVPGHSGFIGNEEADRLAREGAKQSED
inactive: [3] -0.014 | [5] -0.174 | [8] 0.274

RECQL4 (UniProt O94761)
inactive: [2] -0.032 | [17] -0.079 | [3] -0.039 | [4] 0.061 | [6] -0.014 | [18] 0.029 | [7] -0.099 | [8] 0.146 | [9] 0.051 | [10] 0.102 | [11] -0.007 | [12] -0.063 | [13] -0.019 | [19] -0.094 | [14] 0.024 | [20] 0.023 | [16] 0.017
active: [5] -0.472

RNPC3 (UniProt Q96LT9)
inactive: [1] -0.018 | [17] -0.043 | [3] 0.036 | [4] 0.072 | [5] 0.016 | [18] -0.115 | [8] -0.115 | [9] -0.104 | [10] 0.069 | [11] 0.042 | [12] 0.01 | [13] -0.061 | [19] -0.071 | [14] -0.075 | [20] -0.063 | [15] -0.056 | [16] 0.06

SEMA4G isoform 2 (UniProt Q9NTN9)
inactive: [17] -0.084 | [3] 0.036 | [4] -0.294 | [5] 0.019 | [6] 0.082 | [18] -0.053 | [8] -0.024 | [11] 0.006 | [13] 0.235 | [19] 0.074 | [20] 0.085 | [16] 0.077

RNF24 isoform 2 (UniProt Q9Y225)
inactive: [2] -0.089 | [17] -0.074 | [3] -0.173 | [5] 0.117 | [18] -0.093 | [7] -0.477 | [8] 0.028 | [9] 0.105 | [10] -0.028 | [12] 0.123 | [19] -0.139 | [14] 0.034 | [20] -0.075 | [16] 0.051

SCNM1 (UniProt Q9BWG6)
Chain of UniProt Q9BWG6 (Q9BWG6 whole entry, looked up): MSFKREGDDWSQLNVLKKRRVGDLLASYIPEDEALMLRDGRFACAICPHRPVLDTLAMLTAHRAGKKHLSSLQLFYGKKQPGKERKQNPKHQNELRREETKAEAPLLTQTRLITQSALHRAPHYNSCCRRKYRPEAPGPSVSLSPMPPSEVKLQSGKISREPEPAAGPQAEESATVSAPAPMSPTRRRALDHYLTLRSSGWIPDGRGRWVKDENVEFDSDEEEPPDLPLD
inactive: [1] 0.006 | [17] 0.057 | [3] 0.022 | [4] 0.057 | [5] 0.015 | [6] -0.039 | [18] -0.017 | [8] -0.157 | [9] -0.078 | [10] -0.045 | [11] 0.122 | [12] -0.091 | [13] 0.015 | [19] -0.061 | [14] 0.045 | [20] 0.06 | [15] -0.104 | [16] -0.106

RFNG (UniProt Q9Y644)
inactive: [9] 0.184 | [10] 0.054 | [12] -0.078 | [14] -0.048

SATB2 (UniProt Q9UPW6)
inactive: [1] -0.009 | [17] 0.009 | [3] 0.042 | [4] 0.03 | [5] -0.039 | [6] -0.008 | [18] 0.002 | [8] -0.008 | [9] -0.08 | [10] -0.02 | [11] 0.041 | [12] -0.005 | [13] 0.013 | [19] -0.06 | [14] 0.009 | [20] 0.018 | [15] 0.031 | [16] 0

RBM4 isoform 3 (UniProt Q9BWF3)
inactive: [17] 0.114 | [18] 0.016 | [19] -0.094 | [20] 0.06

RAB5IF isoform 5 (UniProt Q9BUV8)
Chain of UniProt Q9BUV8 (Q9BUV8 whole entry, looked up): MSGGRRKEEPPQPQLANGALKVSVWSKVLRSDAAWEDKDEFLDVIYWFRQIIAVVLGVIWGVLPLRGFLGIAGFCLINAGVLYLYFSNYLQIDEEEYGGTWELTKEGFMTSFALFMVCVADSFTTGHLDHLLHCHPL
inactive: [1] -0.043 | [2] -0.122 | [4] -0.071 | [5] -0.234 | [6] 0 | [7] 0.221 | [8] -0.357 | [9] -0.033 | [10] -0.033 | [11] -0.108 | [12] -0.003 | [13] 0.06 | [14] -0.189 | [15] 0.026 | [16] -0.096
active: [3] 0.753

RBM45 (UniProt Q8IUH3)
Chain of UniProt Q8IUH3 (Q8IUH3 whole entry, looked up): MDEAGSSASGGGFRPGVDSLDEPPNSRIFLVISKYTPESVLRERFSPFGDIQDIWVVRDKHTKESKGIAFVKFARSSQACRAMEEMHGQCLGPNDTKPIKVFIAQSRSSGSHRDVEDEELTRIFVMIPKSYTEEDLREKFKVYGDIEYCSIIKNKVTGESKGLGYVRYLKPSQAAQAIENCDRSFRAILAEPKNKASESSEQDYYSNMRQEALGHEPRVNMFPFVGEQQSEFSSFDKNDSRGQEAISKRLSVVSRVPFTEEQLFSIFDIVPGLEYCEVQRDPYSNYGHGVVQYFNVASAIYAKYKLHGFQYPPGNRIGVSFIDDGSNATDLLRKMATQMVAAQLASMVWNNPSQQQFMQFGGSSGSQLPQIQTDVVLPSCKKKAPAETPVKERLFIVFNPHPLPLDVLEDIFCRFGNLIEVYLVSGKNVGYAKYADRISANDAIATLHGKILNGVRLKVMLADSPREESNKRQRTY
inactive: [1] -0.12 | [17] -0.094 | [3] 0.184 | [5] -0.1 | [18] 0.014 | [8] 0.077 | [9] 0.051 | [10] -0.077 | [12] 0.143 | [19] -0.145 | [14] -0.012 | [20] -0.025 | [15] 0.061

RPS6KA5 (UniProt O75582)
Chain of UniProt O75582 (O75582 whole entry, looked up): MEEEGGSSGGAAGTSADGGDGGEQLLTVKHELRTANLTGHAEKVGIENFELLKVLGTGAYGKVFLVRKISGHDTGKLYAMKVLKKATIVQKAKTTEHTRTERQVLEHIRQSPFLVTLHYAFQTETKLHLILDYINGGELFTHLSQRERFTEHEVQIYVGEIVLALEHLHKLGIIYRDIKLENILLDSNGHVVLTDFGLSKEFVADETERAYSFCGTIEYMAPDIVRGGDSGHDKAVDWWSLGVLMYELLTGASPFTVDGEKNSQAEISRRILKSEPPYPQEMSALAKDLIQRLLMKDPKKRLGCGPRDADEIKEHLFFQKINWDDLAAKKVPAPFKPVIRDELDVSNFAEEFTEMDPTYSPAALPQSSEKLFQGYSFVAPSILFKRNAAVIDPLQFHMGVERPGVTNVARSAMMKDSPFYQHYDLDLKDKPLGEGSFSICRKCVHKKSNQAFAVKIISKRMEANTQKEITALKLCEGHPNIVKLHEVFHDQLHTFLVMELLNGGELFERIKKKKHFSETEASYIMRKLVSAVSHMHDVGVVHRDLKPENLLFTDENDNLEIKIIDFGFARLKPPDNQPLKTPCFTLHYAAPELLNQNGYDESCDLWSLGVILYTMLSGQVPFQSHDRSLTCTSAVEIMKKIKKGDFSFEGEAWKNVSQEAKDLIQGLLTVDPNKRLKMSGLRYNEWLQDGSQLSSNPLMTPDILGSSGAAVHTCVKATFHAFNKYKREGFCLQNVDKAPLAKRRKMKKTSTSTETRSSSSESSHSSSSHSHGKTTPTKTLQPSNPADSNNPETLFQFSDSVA
inactive: [1] -0.024 | [17] 0.028 | [3] 0.13 | [4] -0.011 | [5] -0.23 | [6] 0.106 | [18] -0.043 | [8] -0.032 | [9] -0.037 | [10] 0.004 | [11] -0.006 | [12] -0.079 | [13] 0.065 | [19] 0.062 | [14] 0.042 | [20] 0.073 | [15] -0.086 | [16] -0.127

RLIM (UniProt Q9NVW2)
Chain of UniProt Q9NVW2 (Q9NVW2 whole entry, looked up): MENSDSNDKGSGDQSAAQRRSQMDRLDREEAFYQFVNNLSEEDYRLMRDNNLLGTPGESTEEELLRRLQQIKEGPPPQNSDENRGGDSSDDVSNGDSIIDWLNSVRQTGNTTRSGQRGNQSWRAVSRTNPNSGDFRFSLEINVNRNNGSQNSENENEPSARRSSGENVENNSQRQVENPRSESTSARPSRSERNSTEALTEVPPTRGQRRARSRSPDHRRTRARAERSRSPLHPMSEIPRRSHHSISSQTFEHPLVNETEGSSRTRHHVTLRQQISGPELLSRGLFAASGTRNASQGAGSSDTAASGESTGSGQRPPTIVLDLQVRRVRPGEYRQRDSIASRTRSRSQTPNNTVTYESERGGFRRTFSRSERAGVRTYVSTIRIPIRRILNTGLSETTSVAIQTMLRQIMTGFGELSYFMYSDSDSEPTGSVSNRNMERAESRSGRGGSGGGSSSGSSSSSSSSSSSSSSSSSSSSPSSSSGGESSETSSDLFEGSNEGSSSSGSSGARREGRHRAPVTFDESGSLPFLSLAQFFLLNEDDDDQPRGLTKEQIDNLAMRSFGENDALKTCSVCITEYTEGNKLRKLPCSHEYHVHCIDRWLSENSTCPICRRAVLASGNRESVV
active: [19] -0.748
inactive: [2] -0.053 | [17] -0.323 | [18] -0.044 | [7] -0.193 | [20] 0.233

RNASEH2B, A0A1B0GUE7
inactive: [1] -0.128 | [9] -0.01 | [10] 0.037 | [12] 0.211 | [14] 0.067 | [15] 0.035

RAD17 (UniProt O75943)
inactive: [2] -0.019 | [17] -0.01 | [3] 0.021 | [4] -0.027 | [5] -0.194 | [6] 0.005 | [18] -0.015 | [7] 0 | [8] -0.055 | [9] -0.027 | [10] 0.073 | [11] -0.064 | [12] -0.023 | [13] 0 | [19] -0.032 | [14] -0.085 | [20] 0.038

RNF2 (UniProt Q99496)
inactive: [17] 0.087 | [4] 0.031 | [5] -0.299 | [6] 0.021 | [18] -0.032 | [9] 0.026 | [10] -0.047 | [11] -0.07 | [12] 0.027 | [13] -0.025 | [19] 0.154 | [14] -0.124 | [20] -0.015 | [16] -0.05
active: [3] 0.484 | [8] -0.442

RALGAPB isoform 3 (UniProt Q86X10)
Chain of UniProt Q86X10 (Q86X10 whole entry, looked up): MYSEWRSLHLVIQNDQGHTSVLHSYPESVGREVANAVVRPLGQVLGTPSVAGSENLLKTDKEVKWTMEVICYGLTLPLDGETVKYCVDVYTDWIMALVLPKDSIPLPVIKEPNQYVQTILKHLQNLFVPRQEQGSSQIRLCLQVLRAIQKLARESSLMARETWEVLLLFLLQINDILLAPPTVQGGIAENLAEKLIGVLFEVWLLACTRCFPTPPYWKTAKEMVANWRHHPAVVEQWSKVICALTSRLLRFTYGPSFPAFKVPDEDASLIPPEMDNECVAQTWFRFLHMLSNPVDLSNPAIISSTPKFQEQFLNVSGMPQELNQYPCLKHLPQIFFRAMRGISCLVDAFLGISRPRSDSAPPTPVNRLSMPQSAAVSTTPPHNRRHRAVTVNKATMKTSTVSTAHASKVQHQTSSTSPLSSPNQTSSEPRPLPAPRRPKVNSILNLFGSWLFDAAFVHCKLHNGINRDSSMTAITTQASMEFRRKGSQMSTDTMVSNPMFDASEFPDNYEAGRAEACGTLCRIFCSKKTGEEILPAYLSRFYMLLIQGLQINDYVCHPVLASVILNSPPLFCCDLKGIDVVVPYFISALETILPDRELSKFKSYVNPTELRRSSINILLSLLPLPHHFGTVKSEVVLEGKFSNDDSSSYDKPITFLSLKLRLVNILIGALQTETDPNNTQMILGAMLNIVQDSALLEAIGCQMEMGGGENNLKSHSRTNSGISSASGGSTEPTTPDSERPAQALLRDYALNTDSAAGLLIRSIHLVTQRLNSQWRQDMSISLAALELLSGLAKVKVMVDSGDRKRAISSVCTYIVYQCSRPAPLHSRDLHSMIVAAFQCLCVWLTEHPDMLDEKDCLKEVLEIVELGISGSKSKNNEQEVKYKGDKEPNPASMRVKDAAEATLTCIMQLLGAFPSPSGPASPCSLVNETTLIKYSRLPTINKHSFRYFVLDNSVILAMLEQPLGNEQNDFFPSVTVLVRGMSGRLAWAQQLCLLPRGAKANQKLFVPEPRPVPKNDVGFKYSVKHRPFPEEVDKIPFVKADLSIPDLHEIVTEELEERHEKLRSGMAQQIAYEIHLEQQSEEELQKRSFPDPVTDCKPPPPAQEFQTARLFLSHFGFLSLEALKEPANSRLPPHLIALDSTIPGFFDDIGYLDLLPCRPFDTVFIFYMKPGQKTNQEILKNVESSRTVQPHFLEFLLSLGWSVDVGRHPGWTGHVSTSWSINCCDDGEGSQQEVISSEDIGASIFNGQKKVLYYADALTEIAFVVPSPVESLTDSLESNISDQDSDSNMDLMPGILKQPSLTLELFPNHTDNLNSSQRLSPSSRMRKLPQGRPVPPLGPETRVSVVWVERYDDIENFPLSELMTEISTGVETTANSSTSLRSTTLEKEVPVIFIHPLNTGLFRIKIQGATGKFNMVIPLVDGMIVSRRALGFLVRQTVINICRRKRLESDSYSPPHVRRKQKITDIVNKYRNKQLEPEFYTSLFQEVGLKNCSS
inactive: [2] -0.018 | [3] -0.04 | [4] -0.396 | [5] -0.33 | [6] 0.027 | [7] -0.255 | [8] -0.026 | [11] 0.052 | [13] -0.034
